These results are taken from PubChem BioAssay (NCI).

“And” between values parts separate entries of the source, which are not always exact repeats. Equal values may be shown once. About 83,000 compounds went through this panel and 20% of them were active in at least one assay; those are over-represented in the sample as a whole.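 Compound tested at a single concentration for 48 hours in 96-well plates; a percent growth value below 10 was scored as active.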 The source made the active and inactive calls.

The test system of the experiment is MDA-MB-468 breast. Briefly: NCI-60 one-dose screen, 48 h (100 = growth as untreated, 0 = no growth, -100 = all killed). As to conditions: 10 µM unless noted.
In the case of `CCN1C(=O)N(CC)C2Nn3c(s/c(=C4\C(=O)N(C(C)C)c5ccccc54)c3=O)=NC21` (stereo not given), the growth was 9.33% (active). The result for `C=C1C(=O)O[C@H]2[C@H]1CC/C(Cn1cc(-c3cccc(Cl)c3)nn1)=C\CC[C@@]1(C)O[C@@H]21` reads -66.1% (active).

In the case of `COc1ccc(-c2nc3c(c(C)nn3-c3ccc(F)cc3)c(=O)[nH]2)cc1`, the growth was 88.9% (inactive).

As for `CCCCCCCCn1ccc2cc(NC(=O)CN3CCN(c4cc(C)nc(Cl)n4)CC3)ccc21`, the growth was 56.6% (inactive). Consider `CCSCC1CC(O)(c2ccccc2)C(c2ccccc2)C(c2ccc(F)cc2)O1` (stereo not given), for which the growth is -18% (active). The result for `Cc1cc(C)n(C(=O)c2nn(-c3ccc(Cl)cc3)cc2O)n1` reads 64.6% (inactive); that for `CC12CCC3c4ccccc4CCC3(CO1)C2` (stereo not given), 88.7% (inactive). The result for `O=C1CSC(=S)N1CCc1ccc(O)cc1` reads 40.5% (inactive); that for `Cc1nc(Nc2ccc(S(=O)(=O)Nc3cc(C)on3)cc2)c2ccccc2n1`, 104% (inactive); that for `CCCCCCCCCCCC(=O)C(CCCCCCCCCC)C(=O)Nc1ccccc1` (stereo not given), 109% (inactive). Then `CC1=C(C/C=C(\C)CCC[C@H](C)CCC[C@H](C)CCCC(C)C)C(=O)c2ccccc2C1=O`, with 116% (inactive); and `Clc1ccc2c(c1)-c1ccccc1C1=NCCN12`, with 7.52% (active). As for `COc1ccc(CCN2CCC(Nc3nc4ccccc4n3Cc3ccc(F)cc3)CC2)cc1`, the growth is -84.1% (active). With `O=C(Nc1ccc(Br)c(Cl)c1)c1cc(F)ccc1O`, the growth is -24.5% (active). The result for `C[C@]12CCc3nc(Nc4ccccc4)sc3C1=CC[C@@H]1[C@@H]2CC[C@]2(C)/C(=N/NC(N)=S)CC[C@@H]12` reads 14.9% (inactive); that for `CC(=O)OC[C@@]12Oc3c(cccc3-c3ccc(O)c4c3O[C@]3(COC(C)=O)C(=C4O)C(=O)C[C@H](C)[C@@H]3OC(C)=O)C(O)=C1C(=O)C[C@H](C)[C@@H]2OC(C)=O`, -30.2% (active); that for `COc1ccc(/C=C2\NC(=S)NC2=O)cc1`, 102% (inactive). For `CC(C)(CO)N(CCO)CCO`, the growth is 95.1% (inactive). The result for `COc1ccc(CN2c3ccccc3Sc3ccccc32)cc1F` reads -0.673% (active); that for `CCC(=O)c1cc([N+](=O)[O-])c(Br)s1`, 74.6% (inactive).

Regarding `O=C(O)c1cccc2c1-c1ccc(Cl)cc1C2`, the growth was 108% (inactive). The result for `COc1ccc(-c2cn[nH]c2-c2cc(OC)c(OC)c(OC)c2)cc1N` reads -13.3% (active) and -29.2% (active); that for `N#C/C(=C\NC(=S)N=Nc1c(O)[nH]c2ccccc12)c1nc2ccccc2s1`, 79.8% (inactive). In the case of `CCN1C(=O)N(CC)C2Nn3c(s/c(=C\c4ccc([N+](=O)[O-])cc4)c3=O)=NC21` (stereo not given), the growth is 7.37% (active).

Consider `O=C(Cn1c(=O)sc2ccccc21)NNS(=O)(=O)c1ccccc1[N+](=O)[O-]`, for which the growth was 107% (inactive). On to `CCCCCCCOc1c(OC)cc(C2CC(=O)Nc3c2c(C)nn3-c2nc3ccccc3[nH]2)cc1OC` (stereo not given), for which the growth is -4.43% (active). Then `COc1ccc2c(c1)c(-c1nn3cc(-c4ccncc4)nc3s1)cn2C`, with 79.3% (inactive); and `C=C1CCC2C3(C)COC(c4ccccc4)OC3CCC2(C)C1/C=C/C1=CCOC1=O` (stereo not given), with 29.5% (inactive); and `CC(=O)O[C@]1(C)C[C@H](O)[C@]2(O)C=CO[C@H](O[C@@H]3O[C@H](CO)[C@@H](O)[C@H](O)[C@H]3O)[C@@H]21`, with 96.8% (inactive). Then `COc1cccc(-c2nc3sccn3c2-c2ccnc(NCCCNS(=O)(=O)c3ccc(C(F)(F)F)cc3)c2)c1`, with 42.5% (inactive). The result for `COc1ccc(-c2c(N)n[nH]c2-c2cc(OC)c3c(c2)OCCO3)cc1` reads 71.7% (inactive). As for `NC(=S)N/N=C1\CCCC(C(F)(F)F)C1` (stereo not given), the growth was 31.3% (inactive). The result for `O=C1/C(=C/c2ccc(Br)cc2)COc2ccc(O)c(O)c21` reads -51.8% (active). For `COCCN(C(=O)Cc1cccs1)C(C(=O)NCc1ccc(OC)cc1)c1ccc(C(C)C)cc1` (stereo not given), the growth is 90.7% (inactive). The result for `CCCCc1nc(Cl)c(C2CC(c3ccc(S(N)(=O)=O)cc3)=NN2c2cc(Cl)cc(Cl)c2)[nH]1` (stereo not given) reads 22.1% (inactive). As for `Nc1ccn(C2O[C@H](CO)[C@@H](O)[C@@H]2O)c(=O)n1` (stereo not given in full), the growth was 78.3% (inactive).

On to `CCCCC1COc2cccc3c2N1C=C/C3=C\C(=O)N(C)c1ccccc1` (stereo not given), for which the growth is 18.8% (inactive). Take `CCn1cc(C(=O)O)c(=O)c2cc(F)c(N3CCN(S(=O)(=O)c4ccc(OC)c(OC)c4)CC3)cc21`: the growth is 100% (inactive). For the molecule `CCN1C(=O)N(CC)C2C1NN=C1SCC(=O)N12` (stereo not given), the growth is 18.2% (inactive). Then `N=c1c(C(=O)OCc2ccccc2)ncc(CCl)n1O`, with 68.6% (inactive).
